A selection: hits, their analogues and other compounds. The true share with any hit is near 28%.
Mac1 fbg inh: CD11b/CD18-fibrinogen binding inhibition; K562 CD11b/CD18 adhesion to fibrinogen, ATPlite luminescence; Mn2+ added to activate the integrin; inhibition, % at 10 µM; actives 0.54% (n = 93,000); AID 1497;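 active means primary inhibition of 50% or more at 10 µM, then 40% or more on retest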
CYP2C19 act: increases human CYP2C19 enzyme activity; P33261; recombinant CYP2C19, luciferin-H EGE luminescence; stronger effect = higher value; 0 = fully inhibited enzyme, 1 = untreated enzyme; activation factor at 5 µM; 96,000 tested, under 10 active; AID 1025;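 active means activation factor of at least 2 at 5 µM in the primary screen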;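 further: 0 = wells with 2.5 mM tranylcypromine and 1 = vehicle-only wells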
CYP2C19 inhib: blocks human cytochrome P450 2C19. actives 21% (n = 96,000). AID 778. CYP2C19 Supersomes, luciferin-H EGE luminescence, 30 min. inhibition, % at 5 µM;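 active means CYP2C19 inhibition above a set limit at 5 µM in the primary screen, cut at about 50% in these data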;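 further: plate controls were negative control wells for no effect and 2.5 mM tranylcypromine positive control for full effect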
CYP2C9 inhib: blocks human cytochrome P450 2C9 | CYP2C9 Supersomes, luciferin-H conversion, luminescence | actives 20% (n = 96,000) | P11712 | AID 777 | inhibition, % at 5 µM;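 active means blocking of liver enzyme CYP2C9 beyond about 50% at 5 µM, limit read from the data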
Target sequence (P11712 whole entry, looked up): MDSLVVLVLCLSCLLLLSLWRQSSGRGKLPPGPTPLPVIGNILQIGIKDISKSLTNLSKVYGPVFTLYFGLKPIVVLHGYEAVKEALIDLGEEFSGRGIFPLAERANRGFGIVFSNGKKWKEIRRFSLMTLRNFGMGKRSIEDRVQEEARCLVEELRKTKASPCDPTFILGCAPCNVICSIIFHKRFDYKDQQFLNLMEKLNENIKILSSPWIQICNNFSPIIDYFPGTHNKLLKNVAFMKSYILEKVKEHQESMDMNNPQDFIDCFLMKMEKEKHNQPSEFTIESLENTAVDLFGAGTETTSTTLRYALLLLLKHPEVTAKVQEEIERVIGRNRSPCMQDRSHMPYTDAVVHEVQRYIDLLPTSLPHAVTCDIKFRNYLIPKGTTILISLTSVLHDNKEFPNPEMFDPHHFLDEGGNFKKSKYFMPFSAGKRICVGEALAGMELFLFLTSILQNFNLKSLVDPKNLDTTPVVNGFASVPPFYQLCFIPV
CYP2C9 act: increases human cytochrome P450 2C9 activity; actives 1.4% (n = 96,000); activation factor at 5 µM; recombinant CYP2C9, luciferin-H conversion, luminescence; stronger effect = higher value; factor 1 = untreated enzyme, 0 = blocked;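 active means activation factor of 2 or more for CYP2C9 at a 5 µM dose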;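 further: 0 = sulfaphenazole-blocked wells and 1 = vehicle-only wells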
Mac1 fbg enh: enhancers of human CD11b/CD18 binding to fibrinogen. K562 CD11b/CD18 adhesion to fibrinogen, ATPlite luminescence. actives 0.07% (n = 93,000). AID 1499. activation, % at 10 µM. P05107+P11215;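 active means 10 µM primary screen giving 50% or more activity, confirmed by 40% or more on retest at that dose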
* marks the source's active call; other numbers are inactive results.

For O=C(NCCc1nc2ccccc2[nH]1)Nc1ccccc1 the results were Mac1 fbg inh 1, CYP2C19 act 0.6, CYP2C19 inhib 43, CYP2C9 inhib 33, CYP2C9 act 0.7 and Mac1 fbg enh 7.
`O=C(NNC(=O)c1ccccc1Br)c1ccc(SCC2CCCO2)c([N+](=O)[O-])c1` (centres undefined) gave CYP2C19 act 0.9, CYP2C19 inhib 8, CYP2C9 inhib 62* and CYP2C9 act 0.4.
c1ccc(-n2nnnc2Sc2n[nH]c(-c3ccncc3)n2)cc1 was read as Mac1 fbg inh -18, CYP2C19 act 0.6, CYP2C19 inhib 43, CYP2C9 inhib 80*, CYP2C9 act 0.2 and Mac1 fbg enh 1.
COc1cc(OC)nc(NC(=O)CSc2nc3ccccc3o2)n1 was read as Mac1 fbg inh -3, CYP2C19 act 0.1, CYP2C19 inhib 86*, CYP2C9 inhib -19, CYP2C9 act 1.2 and Mac1 fbg enh 2.
Screening CCC(C)[C@H](NC(=O)Nc1ccc(C(C)=O)cc1)C(=O)OC (some centres undefined) returned Mac1 fbg inh -3, CYP2C19 act 1, CYP2C19 inhib 4, CYP2C9 inhib -7, CYP2C9 act 1.1 and Mac1 fbg enh 4.
For COc1ccc(CNc2nc3c(c(=O)n(Cc4ccc(F)cc4)c(=O)n3C)n2C)cc1 the results were Mac1 fbg inh -8, CYP2C19 act 0.1, CYP2C19 inhib 91*, CYP2C9 inhib 81*, CYP2C9 act 0.2 and Mac1 fbg enh -2.
COc1cc(C2NC(=O)NC(C)=C2C(=O)OCc2ccc(C)cc2)cc(OC)c1O (centres undefined) was read as Mac1 fbg inh 12, CYP2C19 act 0.6, CYP2C19 inhib 38, CYP2C9 inhib 23, CYP2C9 act 0.8 and Mac1 fbg enh 2.
Screening O=C(c1cc2nc(-c3ccco3)cc(C(F)(F)F)n2n1)N1CCN(c2ccc(F)cc2)CC1 returned Mac1 fbg inh -28, CYP2C19 act 0.2, CYP2C19 inhib 81*, CYP2C9 inhib 64*, CYP2C9 act 0.4 and Mac1 fbg enh 2.
COc1cc(CN(C(=S)NCC(=O)NC2CC2)C2CCCC2)cc(OC)c1OC was read as Mac1 fbg inh 23 and Mac1 fbg enh -4.
For O=C(CN1CCSC1=NCc1ccccc1)c1ccc(Cl)cc1 the results were Mac1 fbg inh 3 and Mac1 fbg enh 8.
`COc1ccc(CSc2nnc3n(C)c(=O)c4c5c(sc4n23)CCCC5)cc1` gave Mac1 fbg inh -6, CYP2C19 act 1, CYP2C19 inhib -3, CYP2C9 inhib -3, CYP2C9 act 1 and Mac1 fbg enh 0.
For CCn1c(SCC(=O)Nc2ccccc2C(=O)OC)nnc1-c1ccc(N)cc1 the results were CYP2C19 act 0, CYP2C19 inhib 98*, CYP2C9 inhib 16 and CYP2C9 act 0.8.
`Cc1cccc(Cn2c(C(=O)OC(C)C)cc3c2ccn3C)c1` gave Mac1 fbg inh 8, CYP2C19 act 0.5, CYP2C19 inhib 46, CYP2C9 inhib 21, CYP2C9 act 0.8 and Mac1 fbg enh 5.
`CCCSc1nc(N)c2c3c(sc2n1)CN(C)CC3` gave Mac1 fbg inh -3, CYP2C19 act 0.2, CYP2C19 inhib 82*, CYP2C9 inhib 26, CYP2C9 act 0.7 and Mac1 fbg enh 0.
`COc1cc2c(cc1OC)C1=NC(=O)CN1C(SCc1ccc(C)cc1)=N2` gave Mac1 fbg inh 16, CYP2C19 act 1, CYP2C19 inhib -4, CYP2C9 inhib 0, CYP2C9 act 1 and Mac1 fbg enh 48.
COC(=O)CSc1nc(SCc2ccccc2Cl)nc2c1CCCC2 was read as Mac1 fbg inh -31, CYP2C19 act 0.5, CYP2C19 inhib 50, CYP2C9 inhib 69*, CYP2C9 act 0.3 and Mac1 fbg enh 2.
For CCCNC(=O)CCC(=O)Nc1ncc(-c2ccc(C)cc2)n1C the results were Mac1 fbg inh -8, CYP2C19 act 0.9, CYP2C19 inhib 13, CYP2C9 inhib 19, CYP2C9 act 0.8 and Mac1 fbg enh -1.
For O=C(COC(=O)Cn1cnc2ccccc21)NCCC1=CCCCC1 the results were Mac1 fbg inh -8, CYP2C19 act 1, CYP2C19 inhib -3, CYP2C9 inhib -12, CYP2C9 act 1.1 and Mac1 fbg enh -5.
For CCCCOCCCNC(=O)Cc1ccccc1OC the results were Mac1 fbg inh -5, CYP2C19 act 0.3, CYP2C19 inhib 73*, CYP2C9 inhib -1, CYP2C9 act 1 and Mac1 fbg enh -1.
Screening Clc1ccc(-c2nnc3ccccn23)cc1 returned Mac1 fbg inh -4, CYP2C19 act 1.1, CYP2C19 inhib -13, CYP2C9 inhib -27, CYP2C9 act 1.3 and Mac1 fbg enh -2.
For COC(=O)c1ccsc1NC(=O)C1COc2ccccc2O1 (centres undefined) the results were Mac1 fbg inh -8, CYP2C19 act 0.7, CYP2C19 inhib 31, CYP2C9 inhib 23, CYP2C9 act 0.8 and Mac1 fbg enh -2.
CCOC(=O)C1CN(S(=O)(=O)c2cccc(C(F)(F)F)c2)c2cc(CC(=O)OC)ccc2O1 (centres undefined) was read as CYP2C19 act 0.2, CYP2C19 inhib 79*, CYP2C9 inhib 60* and CYP2C9 act 0.4.
`c1ccc2c(-n3cccn3)cccc2c1` gave Mac1 fbg inh 2, CYP2C19 act 0.8, CYP2C19 inhib 23, CYP2C9 inhib -7, CYP2C9 act 1.1 and Mac1 fbg enh 3.
Screening COc1ccc(C(=O)OCC(=O)NCc2ccco2)cc1S(=O)(=O)N1CCN(c2cccc(Cl)c2)CC1 returned Mac1 fbg inh 28, CYP2C19 act 0, CYP2C19 inhib 98*, CYP2C9 inhib 96*, CYP2C9 act 0 and Mac1 fbg enh -3.
Screening CC(=O)N1c2ccccc2N(Cc2ccc(C)cc2C)C(=O)C1(C)C returned Mac1 fbg inh 5, CYP2C19 act 0.1, CYP2C19 inhib 95*, CYP2C9 inhib 81*, CYP2C9 act 0.2 and Mac1 fbg enh 3.
CSc1cc(-c2ccccc2)n(Cc2c(Cl)cccc2Cl)c(=O)c1C#N was read as Mac1 fbg inh -17, CYP2C19 act 0.8, CYP2C19 inhib 23, CYP2C9 inhib 75*, CYP2C9 act 0.2 and Mac1 fbg enh -2.
Screening CCOC(=O)CN1C(=O)C(O)=C(C(C)=O)C1c1ccc(F)cc1 (centres undefined) returned Mac1 fbg inh -1, CYP2C19 act 0.9, CYP2C19 inhib 5, CYP2C9 inhib 11, CYP2C9 act 0.9 and Mac1 fbg enh 2.
`O=C(Cn1ccc2ccccc2c1=O)N1CCN(c2cccc(Cl)c2)CC1` gave CYP2C19 act 1.1, CYP2C19 inhib -9, CYP2C9 inhib -48 and CYP2C9 act 1.5.
`O=C(NCCc1ccccc1)c1ccc2nc(-c3ccco3)c(-c3ccco3)nc2c1` gave Mac1 fbg inh 36, CYP2C19 act 0.1, CYP2C19 inhib 94*, CYP2C9 inhib 98*, CYP2C9 act 0 and Mac1 fbg enh 5.
CCCN1CCCc2cc(CN)ccc21 was read as Mac1 fbg inh 10, CYP2C19 act 0.1, CYP2C19 inhib 90*, CYP2C9 inhib 84*, CYP2C9 act 0.2 and Mac1 fbg enh -2.

Compound activity: PubChem, Sanford-Burnham Center for Chemical Genomics
